ALDH1A1 inh – ALDH1A1 (human) enzyme inhibition; P00352; Purified ALDH1A1, NADH fluorescence, propionaldehyde substrate; Potency, µM (doses to about 75.3 µM), for inactives: at the highest dose activity, negative = inhibition, actives largely listed as inhibitors; 220,000 compounds, 7.3% hits; AID 1030;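 also: potency is read from the fitted curve at half-maximal effect; plate controls were no enzyme wells and a reference inhibitor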
Target sequence (P00352 whole entry, looked up): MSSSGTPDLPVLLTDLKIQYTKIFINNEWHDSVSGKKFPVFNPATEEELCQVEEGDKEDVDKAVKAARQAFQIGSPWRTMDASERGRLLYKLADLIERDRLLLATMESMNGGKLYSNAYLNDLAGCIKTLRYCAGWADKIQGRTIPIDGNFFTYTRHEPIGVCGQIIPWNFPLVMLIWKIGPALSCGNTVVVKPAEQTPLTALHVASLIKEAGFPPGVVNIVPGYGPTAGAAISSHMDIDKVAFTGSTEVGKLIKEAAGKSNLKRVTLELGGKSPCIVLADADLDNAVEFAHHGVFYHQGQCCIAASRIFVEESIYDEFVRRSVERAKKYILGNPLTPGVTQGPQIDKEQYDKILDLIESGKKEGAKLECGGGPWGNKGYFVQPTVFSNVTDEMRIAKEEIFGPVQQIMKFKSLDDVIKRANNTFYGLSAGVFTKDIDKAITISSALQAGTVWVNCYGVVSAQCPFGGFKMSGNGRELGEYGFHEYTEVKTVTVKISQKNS
HPGD block – blocks human HPGD enzyme activity; purified HPGD, NADH fluorescence kinetic, PGE2 substrate; P15428; 150,000 compounds, 4.3% hits; Potency, µM, inactives show at the highest dose activity change, negative = inhibition, actives largely listed as inhibitors; also: potency is read from the fitted curve at half-maximal effect
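20 nM HPGD preincubated 15 min at room temperature with compound in 50 mM Tris-HCl pH 8, 0.01% Tween 20. Started with 1 mM NAD+ and 30 uM prostaglandin E2; NADH fluorescence (360/450 nm) read 5 times over 30-s intervals, last minus first.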
PNC inhibitor – perinucleolar compartment assembly inhibition; PC3M PTB-GFP, PNC prevalence imaging, 16 h; hits give low values; activity change (PNC), negative = inhibition, % at 10 µM; 140,000 compounds, 3.1% hits;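 active = readout at or below -70, meaning at least 70% loss of cells showing the perinucleolar compartment, a nuclear body marking cancer cells; inconclusive = readout between -30 and a set limit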;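 also: plate controls were DMSO wells for no effect and camptothecin positive control wells for full effect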
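Compounds are pinned in duplicate onto adhered PC3M cells stably expressing GFP-tagged PTB and incubated 16 h at 37 C. Cells are then fixed, nuclei stained with Hoechst, and PNC-positive cells counted.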
The depositor's hits bear a star; ? = inconclusive; . = no result given; [ ] = dose if it differs, or a comment. In the library only some 11% were active in any assay of this set; here they are far more common. Unless noted, calls follow the shape of the dose curve; as a rule, active = well fitted inhibition curve with a large enough effect (not every such curve was filed as active); inconclusive = small, poorly fitted or top-dose-only effect, or another doubt; inactive = no such curve, though single readings can be large or run the other way. Unless noted, % is scaled to controls: 0 for no effect and ±100 for the full control effect.

SMILES	ALDH1A1 inh	HPGD block	PNC inhibitor
O=C(CC(SCc1ccco1)c1ccc(O)cc1)c1cccs1 (centres undefined)	12.6µM*	-13.2%	48.8
Cc1cc(C)c(C#N)c(SCC(=O)N2CCN(Cc3ccccc3)CC2)n1	20µM*	-21.0%	-6.0
O=c1oc(Nc2cccc(Cl)c2)nc2ccccc12	-5.6%	.	.
O=C(CSCC(=O)NC1CC1)Nc1ccc2ccccc2c1	-1.7%	-6.7%	-2.6
C/C(=N/NC(=O)c1sc(NS(=O)(=O)c2ccccc2)nc1C)c1ccc(F)cc1	?	-19.1%	30.3
CCOC(=O)c1ccc(N/C=C/C(=O)c2ccc(OC)c(OC)c2)cc1	-1.9%	-29.2%	?
Cc1ccc(NC(=O)NCc2c(C)nn(C)c2C)cc1Cl	-3.4%	.	.
Cc1c(NC(=O)C(C)OC(=O)c2sc3ccccc3c2Cl)c(=O)n(-c2ccccc2)n1C (centres undefined)	-4.3%	-8.6%	-115.9*
COc1ccc(CC(=O)Nc2ccc(-c3nnc(-c4ccccc4)o3)cc2)cc1OC	3.55µM*	?	-1.7
O=C1N/C(=N\N=C\c2cccs2)SC1Cc1cccc(Cl)c1Cl (centres undefined)	11.3%	-11.9%	-5.5
Cc1cc(C)n(CCc2nc(-c3ccco3)cs2)n1	7.08µM*	?	41.7
Fc1cccc(Cl)c1Cn1nnc2c(N3CCC4(CC3)OCCO4)ncnc21	15.8µM*	-11.6%	?
c1ccc(-c2csc(Nc3ccc4c(c3)OCCO4)n2)cc1	23.8µM*	-20.8%	-5.5
CCOC(=O)N1CCN(C(=O)C2CCN(S(=O)(=O)N3CCCC3)CC2)CC1	?	-10.0%	10.0
COCCCn1c(=O)/c(=C\c2ccccc2OC(F)F)s/c1=C(/C#N)C(N)=O	2.5%	.	.
Cc1ccc(NC(=O)CNc2ccc(OC(C)C)cc2)c(C)c1	4.47µM*	-9.9%	-12.5
CC(=O)c1cccc(NC(=O)C2CC(=O)N(c3cccc(C)c3C)C2)c1 (centres undefined)	5.01µM*	-1.6%	-5.7
Cc1ccc(SCc2noc(C(=O)NC(C)C)c2C(=O)O)cc1C	?	-14.2%	-1.1
CNC1=C(Br)C(=O)c2ccncc2C1=O	-10.8%	-15.3%	.
Cn1c2ccccc2c(=O)c2c(=O)n(C3CCCCC3)c(-c3ccco3)nc21	-15.3%	-3.8%	-3.7
COC(=O)C/C=C\[C@@H](C)[C@@H](/C=N\O[C@@H](C)CN1CCCCc2nc(C)c(C)cc21)OC	5.1%[13.5 µM]	.	.
O=C1Nc2cc(Cl)c(Cl)cc2N(O)N1c1ccc(Cl)c(Cl)c1	3.0%	-24.3%	20.3
O=C(Nc1ccn(Cc2cccc3ccccc23)n1)c1cccnc1	-7.4%	.	.
Cc1ccc(C)c(NC(=O)CSc2ccc(-c3ccco3)nn2)c1	3.16µM*	-21.1%	-5.0
O=C(O)/C=C\C(=O)NNC(=O)c1cc(-c2ccccc2)n[nH]1	25.1µM*	.	.
SMILES	ALDH1A1 inh	HPGD block	PNC inhibitor
Cc1ccc2c(c1)sc1nc(=O)n(-c3cccc(Cl)c3)c(=O)n12	-2.5%	-15.3%	-4.7
S=c1[nH]nc(COc2ccccc2)n1/N=C/C(Cl)=C/c1ccccc1	31.6µM*	25.1µM*	40.4
Cc1sc2ncnc(NC3CCN(Cc4ccccc4)CC3)c2c1C	1.8%	.	.
Cc1csc(NC(=O)c2ccccc2O)n1	?	?	15.5
O=C(NCc1cccnc1)c1ccc(Cl)c(Cl)c1	1.9%	-3.1%	?
Cc1ccc(S(=O)(=O)N2CCC(C(=O)NNC(=O)C3CC3)CC2)cc1Cl	0.7%	.	.
COc1ccccc1C(=O)NC(=S)Nc1ccc(N2CCOCC2)c(Cl)c1	11.2µM*	.	.
COc1cc(OC)cc(C(=O)N[C@@H](CCSC)c2nc3ccccc3[nH]2)c1	-8.7%	.	.
CC(C)=CC(=O)Nc1ccc(Br)cc1	16.7%	-12.2%	16.1
COc1cc(Cl)c(S(=O)(=O)N2CCOCC2)cc1Cl	12.2%	-10.4%	?
CCn1ccnc1CN(C)Cc1nc(Cc2cccc(C(F)(F)F)c2)no1	-2.5%	.	.
C=CCOc1c2ccc(C(=O)NCc3ccc(OC)cc3)cc2nn1C	?	?	-109.4*
S=c1[nH]nc(-c2cccnc2)n1/N=C/c1ccc(Br)s1	?	15.8µM*	-8.8
COc1ccc(C)cc1NS(=O)(=O)c1cccc2nonc12	14.1µM*	-13.5%	-8.3
COc1ccc(-c2cc(C(=O)N3CCc4ccccc4C3)no2)cc1	-6.0%	.	.
CC1CCN(C(=S)NCCc2ccccc2)CC1	-9.2%	-3.5%	17.0
Cc1nnc(SCC(=O)N2CCN(Cc3ccccc3)CC2)s1	-10.0%	-3.1%	12.6
Cc1ccc2nc(C)c(C(=O)NN=C3CCN(C)CC3)n2c1	7.94µM*	.	.
Cc1ccc(NC(=O)CSc2nc(NS(=O)(=O)c3ccc(C)cc3)cc(=O)[nH]2)cc1	3.7%	-2.3%	?
CCCCN=C1NN=C(c2cc3ccccc3o2)CS1	?	-27.9%	-14.5
Cc1nnc(SCC(=O)N2c3ccccc3C(C)(c3ccccc3)CC2(C)C)s1 (centres undefined)	-11.7%	-17.9%	?
O=C(O)/C=C/c1cn(-c2ncc(C(F)(F)F)cc2Cl)c2ccccc12	-14.9%	2µM*	?
O=C(CCCOc1ccccc1)NCC1CCCO1 (centres undefined)	-2.9%	12.6µM*	-17.7
COC(=O)N[C@H](CC(C)=O)c1cccc(C(F)(F)F)c1	7.5%	-3.3%	33.0
NC(=O)C1CCN(CC(=O)NC(=O)NC2CCCC2)CC1	6.8%	.	.
SMILES	ALDH1A1 inh	HPGD block	PNC inhibitor
CC[n+]1c(/C=C2\C=C(C)CC(C)(C)C2)sc2ccccc21	?	-24.2%	3.6
CC(C)n1c(O)c(N=NC(=O)Cn2ccc(C(F)(F)F)n2)c2ccccc21	10.1%	-8.4%	-22.5
CC(=O)Nc1ccc2c(c1)ncn2-c1ccc(C)cc1	6.2%	.	.
C/C(=N/NC1=NCCN1)c1cn(C2=NCCN2)nc1C	-8.8%[13.5 µM]	-5.1%	.
CC(C)(C)NC(=O)COC(=O)c1ccc(Cl)nc1	3.8%	.	.
COC(=O)N1CCC2(CCN(Cc3cc(C(F)(F)F)cc(C(F)(F)F)c3)CC2)CC1	-17.1%	-8.4%	.
CCCSc1nnc2n(N)c(=O)c3ccccc3n12	-12.2%	-1.6%	?
CC(C)(C)n1nnnc1C(c1cccs1)N1CCN(c2ccccc2)CC1 (centres undefined)	6.8%	-11.7%	?
COc1ccc(C2NC(=O)NC(O)(C(F)(F)F)C2C(=O)c2ccccc2)cc1OC (centres undefined)	31.6µM*	-4.8%	-8.4
COC(=O)CCN(C(=O)C1C2CC3CC(C2)CC1C3)c1ccccn1 (centres undefined)	12.2%	-5.9%	0.4
COCCCNC(=S)NNC(=O)c1cccnc1	5.2%	-17.8%	-23.9
O=C(CC(SCCO)c1ccc(F)cc1)c1ccco1 (centres undefined)	28.2µM*	-26.7%	22.7
COC(=O)CNC(=O)[C@@]1(C)C=C[C@@H](Cc2ccccc2)N1C(C)=O	22.4µM*	10µM*	.
Cc1cc(C(=O)NCC(=O)OCC(=O)Nc2ccc(OC(F)F)cc2)ccc1[N+](=O)[O-]	3.16µM*	-26.6%	-6.6
Cc1cc(=O)oc2ccc(OCC(=O)NCc3ccco3)cc12	?	-23.4%	-15.9
Cc1ccc(NC2c3ncccc3C(=O)N2Cc2cccs2)cc1 (centres undefined)	28.2µM*	.	.
COc1cccc(Nc2nc(-c3ccc4c(c3)OCCO4)cs2)c1	?	-21.7%	-19.0
CCOc1cc(/C=C2\C(=O)N(CCC#N)N=C2C)ccc1OCC(N)=O	-9.1%	.	.
CN(C)S(=O)(=O)c1ccc(C(=O)NCC(=O)N/N=C/c2ccccc2Cl)cc1	-3.1%	.	.
C[C@@H](C(=O)NCCF)[C@H]1C[C@]1(C)[C@H](NC(=O)OCc1ccccc1)c1ccccc1	?	-5.2%	.

High-throughput results as filed in PubChem BioAssay.
